Reference: the supplement of paper PMC11732987, “Enantioselective OTUD7B fragment discovery through chemoproteomics screening and high-throughput optimisation” (Communications Chemistry, 2025)

What was measured:
Experiment in all cases: log2 ratio of Biotin-Ahx-Ub-VS probe labelling (fragment/DMSO); higher = less target engagement (more negative = stronger competition), active = hit call of the paper (q ≤ 0.05, log2 ratio ≤ -1)
Conditions in all cases: compound concentration: 200 uM; treatment time: 3 h
USP9X = USP9X (UniProt Q93008)
How it was run: (§1)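 HEK293T lysate (495 µg per sample, in Tris/CHAPS/IGEPAL buffer with protease inhibitors) was treated in triplicate with fragment at 200 µM or with DMSO for 3 h. It was then treated with Biotin-Ahx-Ub-VS (0.5 µM final) for 1 h. Labelled DUBs were NeutrAvidin-enriched, digested with LysC and trypsin, and run by diaPASEF LC-MS/MS. Spectronaut label-free quantities were global-median-normalised. Values are average log2 ratios fragment/DMSO by unpaired t-test, using proteins with ≥2 unique peptides.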

UniProt O00487 = target: UniProt O00487
How it was run: as §1

UniProt O00507 = target: UniProt O00507
How it was run: as §1

UniProt P51784 = target: UniProt P51784
How it was run: as §1

UniProt Q5T2D3 = target: T1, UniProt Q5T2D3
T1 sequence (whole entry): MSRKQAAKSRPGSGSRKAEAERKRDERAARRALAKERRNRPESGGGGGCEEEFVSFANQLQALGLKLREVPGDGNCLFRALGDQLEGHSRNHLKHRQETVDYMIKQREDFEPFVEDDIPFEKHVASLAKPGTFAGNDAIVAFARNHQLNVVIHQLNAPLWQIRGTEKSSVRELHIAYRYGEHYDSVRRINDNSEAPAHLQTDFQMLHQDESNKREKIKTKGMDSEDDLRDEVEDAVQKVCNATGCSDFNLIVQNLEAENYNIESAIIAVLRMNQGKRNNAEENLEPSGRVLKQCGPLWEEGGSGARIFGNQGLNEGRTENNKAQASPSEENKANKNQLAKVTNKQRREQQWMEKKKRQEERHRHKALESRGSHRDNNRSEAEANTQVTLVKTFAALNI
How it was run: as §1

UniProt Q8TE49 = target: T2, UniProt Q8TE49
T2 sequence (whole entry): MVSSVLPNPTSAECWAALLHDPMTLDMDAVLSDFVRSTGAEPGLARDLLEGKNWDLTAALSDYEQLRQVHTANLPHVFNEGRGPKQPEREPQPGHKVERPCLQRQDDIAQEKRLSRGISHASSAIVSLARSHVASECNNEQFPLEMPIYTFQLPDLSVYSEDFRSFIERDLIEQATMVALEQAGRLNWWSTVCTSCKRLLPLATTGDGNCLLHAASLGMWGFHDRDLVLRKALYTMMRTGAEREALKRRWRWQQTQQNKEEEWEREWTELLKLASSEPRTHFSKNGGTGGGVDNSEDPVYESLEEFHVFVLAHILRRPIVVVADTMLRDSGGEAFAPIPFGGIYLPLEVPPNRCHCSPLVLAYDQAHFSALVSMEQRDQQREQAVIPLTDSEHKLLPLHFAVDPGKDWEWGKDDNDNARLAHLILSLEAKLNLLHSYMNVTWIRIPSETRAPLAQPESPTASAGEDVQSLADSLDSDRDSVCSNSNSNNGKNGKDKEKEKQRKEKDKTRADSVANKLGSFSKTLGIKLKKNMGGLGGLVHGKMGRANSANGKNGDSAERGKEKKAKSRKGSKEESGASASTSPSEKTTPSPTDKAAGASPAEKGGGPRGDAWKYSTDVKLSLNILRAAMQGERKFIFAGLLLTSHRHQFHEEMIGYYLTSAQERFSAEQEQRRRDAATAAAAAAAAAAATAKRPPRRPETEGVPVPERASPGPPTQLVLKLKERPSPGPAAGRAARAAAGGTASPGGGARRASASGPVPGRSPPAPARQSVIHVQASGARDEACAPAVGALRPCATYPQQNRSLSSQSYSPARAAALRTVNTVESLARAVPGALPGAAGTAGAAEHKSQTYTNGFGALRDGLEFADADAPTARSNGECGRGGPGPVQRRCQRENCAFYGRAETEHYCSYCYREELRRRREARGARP
How it was run: as §1

UniProt Q9P2H5 = target: T3, UniProt Q9P2H5
T3 sequence (whole entry): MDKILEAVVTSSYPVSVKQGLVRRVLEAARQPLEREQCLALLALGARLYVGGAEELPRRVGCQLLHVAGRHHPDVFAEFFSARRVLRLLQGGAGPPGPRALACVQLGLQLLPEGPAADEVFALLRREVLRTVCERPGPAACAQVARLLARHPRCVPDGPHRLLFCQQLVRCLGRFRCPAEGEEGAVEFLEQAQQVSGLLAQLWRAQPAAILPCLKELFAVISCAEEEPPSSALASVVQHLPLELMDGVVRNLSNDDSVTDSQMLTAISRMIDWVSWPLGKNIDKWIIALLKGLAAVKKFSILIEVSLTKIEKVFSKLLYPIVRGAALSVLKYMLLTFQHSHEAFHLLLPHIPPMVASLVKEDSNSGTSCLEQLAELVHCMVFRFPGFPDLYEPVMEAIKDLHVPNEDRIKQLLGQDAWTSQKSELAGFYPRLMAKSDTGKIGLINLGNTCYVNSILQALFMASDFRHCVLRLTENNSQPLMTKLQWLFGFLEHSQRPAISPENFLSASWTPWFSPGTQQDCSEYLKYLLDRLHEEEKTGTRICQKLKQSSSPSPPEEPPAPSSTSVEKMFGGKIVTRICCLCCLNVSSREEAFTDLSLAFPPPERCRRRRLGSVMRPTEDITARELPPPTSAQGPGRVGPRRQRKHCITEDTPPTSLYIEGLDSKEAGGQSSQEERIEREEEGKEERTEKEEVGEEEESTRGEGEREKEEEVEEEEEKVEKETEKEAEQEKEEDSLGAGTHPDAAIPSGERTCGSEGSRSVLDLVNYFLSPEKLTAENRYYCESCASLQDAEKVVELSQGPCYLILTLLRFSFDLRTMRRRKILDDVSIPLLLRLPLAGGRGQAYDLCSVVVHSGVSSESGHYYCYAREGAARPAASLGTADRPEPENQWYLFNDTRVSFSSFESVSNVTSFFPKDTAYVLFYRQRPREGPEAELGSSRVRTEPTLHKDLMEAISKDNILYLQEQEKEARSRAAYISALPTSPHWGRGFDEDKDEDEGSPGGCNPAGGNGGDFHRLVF
How it was run: as §1

UniProt Q9UGI0 = target: T4, UniProt Q9UGI0
T4 sequence (whole entry): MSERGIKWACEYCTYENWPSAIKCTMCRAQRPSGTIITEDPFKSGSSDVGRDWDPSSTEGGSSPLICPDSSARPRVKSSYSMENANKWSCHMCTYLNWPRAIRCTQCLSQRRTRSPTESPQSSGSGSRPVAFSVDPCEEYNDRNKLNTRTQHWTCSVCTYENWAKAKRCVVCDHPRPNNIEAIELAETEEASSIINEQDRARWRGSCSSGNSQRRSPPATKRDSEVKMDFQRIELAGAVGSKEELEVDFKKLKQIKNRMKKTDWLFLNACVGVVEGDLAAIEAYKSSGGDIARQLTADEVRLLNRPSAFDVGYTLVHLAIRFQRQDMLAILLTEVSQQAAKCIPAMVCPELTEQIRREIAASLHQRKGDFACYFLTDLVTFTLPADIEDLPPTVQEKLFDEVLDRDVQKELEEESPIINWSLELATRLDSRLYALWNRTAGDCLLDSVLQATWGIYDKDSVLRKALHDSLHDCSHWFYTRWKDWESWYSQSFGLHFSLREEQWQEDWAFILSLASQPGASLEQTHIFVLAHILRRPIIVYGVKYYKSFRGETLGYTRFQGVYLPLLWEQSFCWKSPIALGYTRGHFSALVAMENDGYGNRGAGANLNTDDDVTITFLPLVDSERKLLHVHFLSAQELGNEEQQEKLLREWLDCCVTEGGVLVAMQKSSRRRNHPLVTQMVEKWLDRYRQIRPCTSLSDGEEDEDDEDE
How it was run: as §1

YOD1 = target: T5, YOD1 (UniProt Q5VVQ6)
T5 sequence (whole entry): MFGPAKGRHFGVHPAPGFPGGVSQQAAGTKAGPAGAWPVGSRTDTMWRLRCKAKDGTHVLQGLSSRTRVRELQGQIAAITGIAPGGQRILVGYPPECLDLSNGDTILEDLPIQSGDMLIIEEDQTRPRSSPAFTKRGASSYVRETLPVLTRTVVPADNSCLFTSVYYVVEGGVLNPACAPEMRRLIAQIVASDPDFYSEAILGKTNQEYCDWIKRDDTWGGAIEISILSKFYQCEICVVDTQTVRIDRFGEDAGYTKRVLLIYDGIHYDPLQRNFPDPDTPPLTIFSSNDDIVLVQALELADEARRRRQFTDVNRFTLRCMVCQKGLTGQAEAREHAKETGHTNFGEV
How it was run: as §1

Measured: log2 ratio of Biotin-Ahx-Ub-VS probe labelling

Chain of UniProt O00507 (O00507 whole entry): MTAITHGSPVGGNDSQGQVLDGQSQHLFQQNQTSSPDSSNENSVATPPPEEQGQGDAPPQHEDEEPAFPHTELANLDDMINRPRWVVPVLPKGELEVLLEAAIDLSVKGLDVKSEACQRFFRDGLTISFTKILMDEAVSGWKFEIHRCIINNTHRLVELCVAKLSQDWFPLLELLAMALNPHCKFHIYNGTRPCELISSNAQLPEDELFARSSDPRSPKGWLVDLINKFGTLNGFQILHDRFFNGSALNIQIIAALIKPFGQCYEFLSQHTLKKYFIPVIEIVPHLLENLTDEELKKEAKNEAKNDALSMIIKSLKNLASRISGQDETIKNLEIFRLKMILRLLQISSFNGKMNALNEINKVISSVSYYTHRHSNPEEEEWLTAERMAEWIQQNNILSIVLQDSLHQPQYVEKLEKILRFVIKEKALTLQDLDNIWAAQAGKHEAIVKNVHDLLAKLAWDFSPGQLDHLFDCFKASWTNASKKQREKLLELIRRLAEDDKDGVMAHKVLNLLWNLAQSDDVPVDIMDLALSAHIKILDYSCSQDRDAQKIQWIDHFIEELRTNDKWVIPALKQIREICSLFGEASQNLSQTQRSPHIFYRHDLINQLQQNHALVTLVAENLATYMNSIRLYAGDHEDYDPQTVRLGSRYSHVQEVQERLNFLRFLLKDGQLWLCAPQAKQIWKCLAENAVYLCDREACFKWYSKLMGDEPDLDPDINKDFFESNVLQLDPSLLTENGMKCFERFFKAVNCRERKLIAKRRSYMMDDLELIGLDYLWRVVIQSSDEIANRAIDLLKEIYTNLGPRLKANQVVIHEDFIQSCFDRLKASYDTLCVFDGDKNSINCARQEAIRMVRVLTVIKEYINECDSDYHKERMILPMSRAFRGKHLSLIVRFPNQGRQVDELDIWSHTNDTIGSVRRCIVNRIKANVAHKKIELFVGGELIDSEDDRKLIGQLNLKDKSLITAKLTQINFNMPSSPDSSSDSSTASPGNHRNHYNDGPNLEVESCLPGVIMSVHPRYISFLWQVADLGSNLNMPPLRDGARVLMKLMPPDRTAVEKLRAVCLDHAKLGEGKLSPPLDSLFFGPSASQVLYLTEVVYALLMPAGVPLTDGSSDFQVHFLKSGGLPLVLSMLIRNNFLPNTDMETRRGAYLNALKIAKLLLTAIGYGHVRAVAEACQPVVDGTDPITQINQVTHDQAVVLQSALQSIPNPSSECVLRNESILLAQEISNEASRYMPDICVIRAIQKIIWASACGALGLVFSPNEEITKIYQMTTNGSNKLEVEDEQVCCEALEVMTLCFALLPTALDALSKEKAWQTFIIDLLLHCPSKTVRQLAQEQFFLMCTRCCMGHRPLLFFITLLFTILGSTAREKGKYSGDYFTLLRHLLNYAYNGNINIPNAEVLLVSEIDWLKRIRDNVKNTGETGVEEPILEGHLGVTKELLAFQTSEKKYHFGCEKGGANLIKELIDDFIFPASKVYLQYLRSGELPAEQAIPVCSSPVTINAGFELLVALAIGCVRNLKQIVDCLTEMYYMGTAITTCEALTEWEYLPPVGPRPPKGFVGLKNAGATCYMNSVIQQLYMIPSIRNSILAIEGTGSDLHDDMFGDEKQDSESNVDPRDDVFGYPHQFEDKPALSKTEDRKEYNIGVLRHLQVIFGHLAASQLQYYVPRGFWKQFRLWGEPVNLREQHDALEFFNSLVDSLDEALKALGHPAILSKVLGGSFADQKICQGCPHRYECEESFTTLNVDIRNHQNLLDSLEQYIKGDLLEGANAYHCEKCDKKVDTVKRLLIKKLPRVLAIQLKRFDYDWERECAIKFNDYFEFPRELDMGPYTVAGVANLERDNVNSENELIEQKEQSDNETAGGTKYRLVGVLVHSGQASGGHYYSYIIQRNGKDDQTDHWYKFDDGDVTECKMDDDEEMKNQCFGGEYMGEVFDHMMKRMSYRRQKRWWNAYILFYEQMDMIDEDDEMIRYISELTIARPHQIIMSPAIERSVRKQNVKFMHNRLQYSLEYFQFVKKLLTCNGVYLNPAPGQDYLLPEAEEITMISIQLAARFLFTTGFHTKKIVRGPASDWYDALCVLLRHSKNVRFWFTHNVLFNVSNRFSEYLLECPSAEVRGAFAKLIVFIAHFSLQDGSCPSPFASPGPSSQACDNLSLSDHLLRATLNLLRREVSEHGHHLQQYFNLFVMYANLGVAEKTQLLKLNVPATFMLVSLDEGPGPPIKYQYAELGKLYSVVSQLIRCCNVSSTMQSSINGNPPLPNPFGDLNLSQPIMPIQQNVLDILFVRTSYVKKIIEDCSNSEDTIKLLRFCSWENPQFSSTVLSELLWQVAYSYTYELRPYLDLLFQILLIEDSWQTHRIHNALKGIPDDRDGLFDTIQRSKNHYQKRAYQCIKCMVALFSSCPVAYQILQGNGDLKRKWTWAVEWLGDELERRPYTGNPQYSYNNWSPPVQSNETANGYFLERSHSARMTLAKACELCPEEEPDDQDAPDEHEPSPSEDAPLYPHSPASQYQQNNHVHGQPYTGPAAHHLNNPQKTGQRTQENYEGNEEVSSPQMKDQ
Chain of UniProt O00487 (O00487 whole entry): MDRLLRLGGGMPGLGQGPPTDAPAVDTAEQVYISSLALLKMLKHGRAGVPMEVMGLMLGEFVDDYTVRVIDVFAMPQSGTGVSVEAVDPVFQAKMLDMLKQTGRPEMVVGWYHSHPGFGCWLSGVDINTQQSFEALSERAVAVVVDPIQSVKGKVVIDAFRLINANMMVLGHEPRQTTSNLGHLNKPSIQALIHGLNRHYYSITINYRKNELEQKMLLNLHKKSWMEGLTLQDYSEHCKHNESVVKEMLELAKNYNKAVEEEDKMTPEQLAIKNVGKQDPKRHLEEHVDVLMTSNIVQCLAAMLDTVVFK
Chain of UniProt P51784 (P51784 whole entry): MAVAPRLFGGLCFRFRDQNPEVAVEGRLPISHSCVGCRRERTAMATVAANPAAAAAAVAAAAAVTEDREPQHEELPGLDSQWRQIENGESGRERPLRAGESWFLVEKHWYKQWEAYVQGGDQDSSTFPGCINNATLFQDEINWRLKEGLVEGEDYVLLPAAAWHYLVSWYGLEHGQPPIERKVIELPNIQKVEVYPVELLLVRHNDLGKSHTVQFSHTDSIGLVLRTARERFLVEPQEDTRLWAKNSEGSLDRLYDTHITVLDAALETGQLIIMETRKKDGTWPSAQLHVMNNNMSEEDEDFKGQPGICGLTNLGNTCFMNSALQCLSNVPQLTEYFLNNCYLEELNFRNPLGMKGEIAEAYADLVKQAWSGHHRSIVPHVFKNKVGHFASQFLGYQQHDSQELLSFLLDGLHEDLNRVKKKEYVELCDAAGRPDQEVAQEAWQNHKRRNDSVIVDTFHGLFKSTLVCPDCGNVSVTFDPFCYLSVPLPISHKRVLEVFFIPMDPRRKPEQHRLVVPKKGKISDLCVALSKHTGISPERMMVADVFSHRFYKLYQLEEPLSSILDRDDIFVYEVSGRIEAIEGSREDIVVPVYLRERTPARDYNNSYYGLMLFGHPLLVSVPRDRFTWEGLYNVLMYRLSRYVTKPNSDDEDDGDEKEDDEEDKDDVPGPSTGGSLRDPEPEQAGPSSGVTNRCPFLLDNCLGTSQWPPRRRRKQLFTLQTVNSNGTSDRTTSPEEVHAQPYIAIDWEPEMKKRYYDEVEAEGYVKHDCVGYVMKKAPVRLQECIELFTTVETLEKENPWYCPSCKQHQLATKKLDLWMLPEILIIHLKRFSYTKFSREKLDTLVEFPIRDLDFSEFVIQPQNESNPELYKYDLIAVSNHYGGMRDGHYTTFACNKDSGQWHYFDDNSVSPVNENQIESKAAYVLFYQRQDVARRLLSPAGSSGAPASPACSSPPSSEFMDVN

O=C(CCl)N(Cc1ccsc1)C1CC1
inactive: USP9X -0.139 | UniProt O00487 0.0101 | UniProt O00507 -0.302 | UniProt P51784 -0.0887 | UniProt Q5T2D3 -0.0506 | UniProt Q8TE49 -0.101 | UniProt Q9P2H5 0.0505 | UniProt Q9UGI0 -0.949 | YOD1 -0.0601
